# System: Pseudomonas aeruginosa PA14 dppA1-A5 penta mutant + pBBR5.DppA1 (PA14_58350)
# Test: respiration area under curve with compound as sole nitrogen source, 24 h (OmniLog AUC (arbitrary units)); higher = more respiration / better utilisation as nitrogen source, active = 2000 or more
# Procedure: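 Biolog Phenotype MicroArray plates PM6-PM8: each di/tripeptide is the sole nitrogen source. Tetrazolium reduction was read in the OmniLog for 24 h at 37°C and summarised as area under the respiration curve (arbitrary units). Values below 2000 count as no respiration. Strain is the SBP penta mutant complemented with DppA1 on a plasmid under its native promoter. Lys/His/Cys peptides are excluded.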
row,Compound,respiration area under curve
1,C[C@@H](O)[C@H](N)C(=O)N[C@@H](CC(=O)O)C(=O)O (plate: PM8),3640 (active)
2,CC[C@H](C)[C@H](N)C(=O)N[C@@H](Cc1ccc(O)cc1)C(=O)O (plate: PM6),655 (inactive)
3,CC[C@H](C)[C@H](N)C(=O)N[C@@H](Cc1ccccc1)C(=O)O (plate: PM6),1500 (inactive)
4,N[C@@H](CO)C(=O)N[C@@H](Cc1ccc(O)cc1)C(=O)O (plate: PM7),5300 (active)
5,CC[C@H](C)[C@H](NC(=O)[C@H](C)N)C(=O)O (plate: PM8),7110 (active)

# System: Pseudomonas aeruginosa PA14 dppBCDF deletion mutant
# Test: respiration area under curve with compound as sole nitrogen source, 24 h (OmniLog AUC (arbitrary units)); higher = more respiration / better utilisation as nitrogen source, active = 2000 or more; extreme values may be limits of the assay
# Procedure: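 Biolog Phenotype MicroArray plates PM6-PM8: each di/tripeptide is the sole nitrogen source. Tetrazolium reduction was read in the OmniLog every 15 min for 24 h at 37°C and summarised as area under the respiration curve (arbitrary units). Values below 2000 count as no respiration. Strain is the dipeptide ABC transporter deletion mutant.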
row,Compound,respiration area under curve
1,O=C(O)CC[C@H](NC(=O)[C@@H]1CCCN1)C(=O)O (plate: PM8),0 (inactive)
2,CSCC[C@H](N)C(=O)N[C@@H](Cc1ccc(O)cc1)C(=O)O (plate: PM8),55.2 (inactive)
3,CC(C)[C@H](NC(=O)[C@@H](N)Cc1ccccc1)C(=O)O (plate: PM8),3510 (active)
4,NCC(=O)N1CCC[C@H]1C(=O)O (plate: PM6),0 (inactive)
5,CC(C)C[C@H](NC(=O)[C@@H](N)CO)C(=O)O (plate: PM7),3310 (active)
6,C[C@@H](N)C(=O)NCC(=O)NCC(=O)O (plate: PM8),0 (inactive)
7,C[C@H](NC(=O)[C@@H](N)CCCN=C(N)N)C(=O)O (plate: PM6),8890 (active)
8,NC(=O)CC[C@H](N)C(=O)N[C@@H](CCC(=O)O)C(=O)O (plate: PM8),3750 (active)
9,N[C@@H](Cc1ccc(O)cc1)C(=O)N[C@@H](CCC(=O)O)C(=O)O (plate: PM7),277 (inactive)
10,CC(C)[C@H](N)C(=O)N[C@H](C(=O)O)C(C)C (plate: PM7),1580 (inactive)
11,CC[C@H](C)[C@H](N)C(=O)N[C@@H](Cc1c[nH]c2ccccc12)C(=O)O (plate: PM6),76.8 (inactive)
12,N[C@@H](Cc1ccccc1)C(=O)N[C@@H](Cc1c[nH]c2ccccc12)C(=O)O (plate: PM7),85 (inactive)
13,CC(C)[C@H](NC(=O)[C@@H](N)Cc1c[nH]c2ccccc12)C(=O)O (plate: PM8),0 (inactive)
14,CSCCC(NC(=O)C(N)C(C)C)C(=O)O (stereo not given) (plate: PM8),397 (inactive)
15,O=C(O)[C@H](Cc1c[nH]c2ccccc12)NC(=O)[C@@H]1CCCN1 (plate: PM8),358 (inactive)
16,C[C@@H](O)[C@H](N)C(=O)N[C@@H](CC(=O)O)C(=O)O (plate: PM8),0 (inactive)
17,NC(N)=NCCC[C@H](N)C(=O)N[C@@H](Cc1c[nH]c2ccccc12)C(=O)O (plate: PM6),7640 (active)
18,CC[C@H](C)[C@H](N)C(=O)N[C@@H](Cc1ccc(O)cc1)C(=O)O (plate: PM6),11 (inactive)

row,Compound,respiration area under curve
1,CC(C)C[C@H](N)C(=O)NCC(=O)O (plate: PM6),4090 (active)
2,CSCCC(N)C(=O)NC(CCCN=C(N)N)C(=O)O (stereo not given) (plate: PM7),13000 (active)
3,N[C@@H](Cc1c[nH]c2ccccc12)C(=O)N[C@@H](Cc1c[nH]c2ccccc12)C(=O)O (plate: PM7),436 (inactive)
4,CSCC[C@H](NC(=O)[C@@H](N)CO)C(=O)O (plate: PM7),88.8 (inactive)
5,CC[C@H](C)[C@H](N)C(=O)N[C@H](C(=O)O)C(C)C (plate: PM6),545 (inactive)
6,CSCC[C@H](N)C(=O)N[C@@H](Cc1c[nH]c2ccccc12)C(=O)O (plate: PM7),2520 (active)
7,C[C@H](N)C(=O)NCC(=O)O (plate: PM6),3630 (active)
8,C[C@H](N)C(=O)N[C@@H](CCC(N)=O)C(=O)O (plate: PM8),3540 (active)
9,CSCC[C@H](N)C(=O)NCC(=O)O (plate: PM7),33.2 (inactive)
10,CC(C)[C@H](NC(=O)[C@@H](N)CO)C(=O)O (plate: PM7),3050 (active)
11,CC(C)C[C@H](NC(=O)[C@@H](N)[C@@H](C)O)C(=O)O (plate: PM7),1070 (inactive)
12,CC[C@H](C)[C@H](N)C(=O)N[C@@H](Cc1ccccc1)C(=O)O (plate: PM6),52.2 (inactive)
13,N[C@@H](CO)C(=O)N[C@@H](Cc1ccc(O)cc1)C(=O)O (plate: PM7),1890 (inactive)
14,CC[C@H](C)[C@H](NC(=O)[C@H](C)N)C(=O)O (plate: PM8),1150 (inactive)
15,C[C@H](N)C(=O)N[C@@H](Cc1ccccc1)C(=O)O (plate: PM6),5070 (active)
16,NCC(=O)N[C@H](CO)C(=O)O (plate: PM8),0 (inactive)
17,CC(C)C[C@H](NC(=O)[C@@H](N)C(C)C)C(=O)O (plate: PM7),3160 (active)
